Experimental data from PubChem BioAssay AID1851 (National Center for Advancing Translational Sciences (NCATS), 2009).
“And” between values parts separate entries of the source, which are not always exact repeats. Equal values may be shown once. The whole screen tested about 16,000 compounds, of which about 5,700 (36%) were called active. Another 24% or so got no clear call; they are omitted. Some of the results follow. Values without a mark were called inactive. Calls follow the shape of the dose curve; as a rule, active = well fitted curve in the direction sought with a large enough effect; inconclusive = small, poorly fitted or top-dose-only effect, or effect the other way; inactive = no such curve, though single readings can be large or run the other way.

What follows are molecules tested against Cytochrome P450 1A2 (Homo sapiens) (UniProt P05177) (assay: Cytochrome panel assay with activity outcomes). Conditions: recombinant CYP, pro-luciferin dealkylation, luminescence, p450-cyp1a2; series mostly up to 57.1 µM; activity, negative = inhibition: at the top concentration.
Chain of Cytochrome P450 1A2 (Homo sapiens) (P05177 whole entry, looked up): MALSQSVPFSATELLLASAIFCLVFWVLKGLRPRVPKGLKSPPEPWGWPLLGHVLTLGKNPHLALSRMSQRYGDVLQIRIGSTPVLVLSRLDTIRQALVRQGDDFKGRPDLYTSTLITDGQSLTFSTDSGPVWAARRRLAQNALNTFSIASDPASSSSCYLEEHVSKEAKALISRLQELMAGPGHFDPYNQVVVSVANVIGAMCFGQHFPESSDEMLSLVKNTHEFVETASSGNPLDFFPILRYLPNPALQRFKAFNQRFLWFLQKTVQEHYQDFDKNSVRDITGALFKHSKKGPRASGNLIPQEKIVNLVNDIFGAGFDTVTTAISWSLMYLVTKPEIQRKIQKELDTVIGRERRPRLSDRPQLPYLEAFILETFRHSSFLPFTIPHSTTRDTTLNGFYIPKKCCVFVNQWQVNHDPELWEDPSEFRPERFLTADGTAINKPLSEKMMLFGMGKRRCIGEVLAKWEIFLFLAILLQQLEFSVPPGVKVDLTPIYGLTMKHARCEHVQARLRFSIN
% is scaled to controls: 0 for no effect and ±100 for the full control effect.

SMILES | activity, negative = inhibition | AC50
Cc1ccc(S(=O)(=O)Oc2ccc(/C=C(/NC(=O)c3ccccc3)C(=O)Nc3ccccc3)cc2)cc1 | 2.92% | 
CCOc1ccc(C(=O)CN2CCN(S(=O)(=O)c3ccc(F)cc3)CC2)cc1 |  | 20 µM (active)
C=CCn1c(C)cc(C(=O)CN2C(=O)c3ccccc3C2=O)c1C | 0.647% | 
O=C(CSCc1cccc(Br)c1)N/N=C/c1ccc2c(c1)OCO2 |  | 2.51 µM (active)
COc1ccc(CNc2ncncc2-c2ccc(N(C)C)cc2)c(OC)c1 |  | 0.631 µM (active)
O=C(/C=C/c1cccc([N+](=O)[O-])c1)NCCN1CCOCC1 | 5.84% | 
CCCCOc1ccc(CN2CCC(O)CC2)cc1 | 10.8% | 
NC(=O)C1(NC(=O)[C@@H]2CC3(CC(c4cccc(NC(=O)c5cc([N+](=O)[O-])cc([N+](=O)[O-])c5)c4)=NO3)CN2C(=O)c2ccccc2)CC1 (stereo partly specified) | -6.89% | 
COc1ccc2c(Cl)c(-c3nnco3)sc2c1 |  | 0.794 µM (active)
COCCNC(=O)CCn1c(=O)oc2ccccc21 | -5.72% | 
CCc1nc(SCC(=O)NNC(=O)C2CCCCC2)c2ccccc2n1 | 1.59% | 
CCN(CC)c1ccc2cc(C(C)=O)c(=O)oc2c1 |  | 0.891 µM (active)
CC(=O)OCc1c(C(F)(F)F)nn(C)c1Sc1ccccc1 |  | 15.8 µM (active)
O=C(CCN1CCN(CC(=O)Nc2ccccc2Cl)CC1)Nc1ccccc1F | -0.462% | 
C#CCCCO/N=C1/C[C@@H](O)[C@@H](O)[C@@H]2[C@H]3C(=O)N(c4ccc(F)cc4F)C(=O)[C@@H]3CC[C@@H]12 | 5.29% [at 11.4 µM] | 
COc1ccc2nc(NC(C)=O)sc2c1 |  | 3.55 µM (active)
COC(=O)c1ccccc1NC(=O)C1CCN(C(=O)c2ccc(OC)cc2)CC1 | -10.6% | 
CC(=O)Oc1cc(C(F)(F)F)ccc1C(=O)O | -7.55% [at 25.6 µM] | 
CCOc1nc(N=C(N)N)nc2c(C)cccc12 |  | 0.178 µM (active)
O=C(CCc1ccccc1)NNC(=O)C1CCCCC1 | -5.87% | 
O=C(CCCN1C(=O)c2cccc3cccc(c23)C1=O)N1CCc2ccccc2C1 |  | 6.31 µM (active)
CCC(=S)/C=C1\Sc2ccc3ccccc3c2N1CCCS(=O)(=O)O | -13.1% | 
Cc1ccc(CNC(=O)[C@H]2C[C@@H]2[C@H](NP(=O)(c2ccccc2)c2ccccc2)c2ccccc2)c(F)c1F | -17.4% | 
Cc1ccccc1-c1nc(N(C)C)c2ccccc2n1 |  | 0.631 µM (active)

SMILES | activity, negative = inhibition | AC50
Cc1ccc(S(=O)(=O)CCc2nnc(NC(=O)COc3cccc(C)c3)s2)cc1 | 7.38% | 
O=C(CSc1nc2ccccc2o1)N1c2ccccc2Sc2ccc(Cl)cc21 |  | 2.24 µM (active)
CCn1c(=O)[nH]c2ccccc2c1=O |  | 1.78 µM (active)
CS(=O)(=O)N1CCC2(CCCN(C(=O)Nc3cccc(F)c3)C2)CC1 | -19.7% | 
COc1ccc2[nH]cc(CCNc3nc(-c4ccc(N(C)C)cc4)nc4ccccc34)c2c1 |  | 1.26 µM (active)
Cc1ccccc1-c1nc(-c2ccc(NC(=O)c3cccs3)cc2)no1 |  | 14.1 µM (active)
COc1ccc(Nc2ncc(C(=O)N3CCN(c4ccc(F)cc4)CC3)c3ccccc23)cc1 | -21.6% | 
COCCCNC(=O)Cn1nc(-c2ccccc2OC)ccc1=O | -16% | 
CCN(CC)CCc1nc(-c2ccccc2)no1 |  | 5.01 µM (active)
COc1cccc(-c2[nH]nc3c2C(c2ccc(C)o2)C(C#N)=C(N)O3)c1 (stereo unspecified) |  | 1.58 µM (active)
Cc1nc2cnc(N(C)C)nc2n(CCc2ccccc2)c1=O |  | 1.26 µM (active)
O=c1c[n+](CCCC[n+]2cc(=O)o[nH]2)[nH]o1 | 2.3% [at 11.4 µM] | 
O=C(O)Cc1cc(Cl)ccc1O | -16.6% [at 11.4 µM] | 
COc1ccccc1-c1nccc(NCc2cccnc2)n1 |  | 0.2 µM (active)
Cc1ccc(NC(=O)CSc2nnc(-c3ccncc3)o2)cc1 | -19.3% | 
O=C(O)Cn1ccnc1[N+](=O)[O-] | -3.98% [at 11.4 µM] | 
CO[C@@H]1COC(=O)C/C=C\[C@H](C)[C@@H](NS(=O)(=O)c2ccc(C)cc2)COC(=O)C/C=C\[C@@H]1C | -5.33% [at 11.4 µM] and -2.04% [at 11.4 µM] | 
CCOc1ccc(-c2c[n+](=O)c3c(n2[O-])CCCC3)c(OCC)c1 | -21% | 
O=C(c1cnccn1)N1CCC2(CCCN(c3ccccn3)C2)CC1 | -8.32% | 
Cn1sc(NC(=O)c2ccccc2)nc1=O | -23% | 
COc1cc2nc(N3CCN(C(=O)c4ccco4)CC3)nc(N)c2cc1OC | -13.1% [at 25.6 µM] | 
COc1ccc(OC)c(S(=O)(=O)N2CCC(C(=O)NCCc3ccccc3)CC2)c1 | 3.39% | 
O=c1c(O)c(-c2cc(O)c(O)c(O)c2)oc2cc(O)cc(O)c12 |  | 5.01 µM (active)
COc1cc2nc(SCc3ccc(Cl)cc3Cl)n(Cc3cccs3)c(=N)c2cc1OC |  | 5.01 µM (active)

SMILES | activity, negative = inhibition | AC50
c1cc(NC2CC2)nc(-c2ccoc2)n1 |  | 0.251 µM (active)
CCCCN(C)CCCNC(=O)CCn1nc(-c2ccccc2)ccc1=O | -12.7% | 
Cc1c(CC(C)(C)C(=O)O)n(Cc2ccc(Cl)cc2)c2ccc(F)cc12 |  | 15.8 µM (active)
O=C(CSc1ccc(Cl)cc1)Nc1ccc(N2CCN(c3ccccc3)CC2)c(F)c1 | -16.6% | 
CCCCN(CC)Cc1ccc(CNC(=O)Nc2ccc(OC)cc2OC)o1 | -6.55% | 
Cn1c(=O)c2c(nc(N/N=C\c3ccccc3C(=O)O)n2C)n(C)c1=O | 5.78% [at 11.4 µM] | 
O=C(O)Cc1c[nH]c2ccc(O)cc12 | 6.6% | 
C[C@@H](/C=C\c1cccc(Oc2ccc(F)cc2)c1)N(O)C(N)=O |  | 0.158 µM (active)
COc1ccccc1-c1cncnc1NCCNC(C)=O | -18.6% | 
Cc1ccccc1NC1=C(C(=O)c2ccccc2)N(C)S(=O)(=O)c2ccccc21 | -7.47% | 
O=C(Nc1cc(C(F)(F)F)ccc1-n1cncn1)c1ccc(Br)cc1 |  | 0.562 µM (active)
CCOC(=O)c1c(-c2ccccc2)cn2ccccc12 |  | 0.501 µM (active)
Fc1ccc(-c2cn3cc(C(F)(F)F)cc(Cl)c3n2)cc1 |  | 0.891 µM (active)
C[C@H](NC[C@H](O)CP(=O)(O)Cc1ccccc1)c1ccc(Cl)c(Cl)c1 | -7.11% | 
O=c1c2c(-c3ccc(Cl)cc3)csc2nc2n1CCC2 |  | 1.26 µM (active)
COCC(=O)N1CCC2(CCCN(Cc3cc(C(F)(F)F)cc(C(F)(F)F)c3)C2)CC1 | 3.63% | 
CCOC(=O)N1CCN(c2nc(-c3ccco3)cc(C(F)(F)F)n2)CC1 |  | 0.501 µM (active)
O[C@H](COc1ccccc1)CN1CCCCC1 | -3.85% [at 11.4 µM] | 
Cc1nc2cnc(Oc3cccc(Cl)c3)nc2n(CCc2ccccc2)c1=O |  | 12.6 µM (active)
COc1ccc(S(=O)(=O)N2CCN(CC(=O)Nc3cc(OC)cc(OC)c3)CC2)cc1 |  | 22.4 µM (active)
Cc1cccc[n+]1CC(=O)Nc1ccc([N+](=O)[O-])cc1Cl | -0.914% | 
COc1ccc(O[C@H]2C=C[C@@H](c3ccccc3)O[C@H]2CO/N=C\C[C@@H]2C=C[C@H](OC(C)=O)[C@H](COC(C)=O)O2)cc1 | 1.58% [at 11.4 µM] | 
CCOC(=O)c1c(C)[nH]c2ccc3c(c12)CN1CCc2cc(OC)ccc2[C@@H]1O3 |  | 0.158 µM (active)
O=S(=O)(c1ccc(Cl)cc1)c1cnc(-c2cccnc2)nc1-c1ccccc1 | -29.7% | 

SMILES | activity, negative = inhibition | AC50
CCn1c(CC(=O)Nc2ccc(C)cc2)nnc1SCC(=O)Nc1nc(C)cs1 | -5.56% | 
CCn1c(CNC(=O)COc2ccc(C(C)C)cc2)nnc1SCC(=O)Nc1cc(F)ccc1C | -7% | 
CC1(C)CC(=O)C2=C(C1)Oc1nc3ccccc3cc1C2C(C#N)C#N (stereo unspecified) |  | 22.4 µM (active)
CSC(=NC#N)N1CCN(c2ccc(Cl)cc2)CC1 |  | 4.47 µM (active)
CCn1c(SCC(=O)Nc2sc3c(c2C(N)=O)CCC(C)C3)nnc1-c1ccco1 (stereo unspecified) |  | 12.6 µM (active)
O=S(=O)(N/N=C/c1ccc2c(c1)OCCO2)c1ccc(Cl)cc1 |  | 11.2 µM (active)
c1ccc2nc(-c3ccncc3)ccc2c1 |  | 1 µM (active)
CN1CCC(=NNC(=O)CSCc2ccccc2)CC1 |  | 14.1 µM (active)
COCc1nnc(NC(=O)CC(c2ccccc2)c2ccccc2)s1 | 7.41% | 
CCOC(=O)C1=C(C)N=C2c3ccccc3C(=O)C2C1c1ccc(Cl)cc1 (stereo unspecified) |  | 3.16 µM (active)
COC(=O)CCC(=O)Nc1cccc(C(=O)Nc2cccc(Cl)c2)c1 |  | 4.47 µM (active)
CC[C@H](C(=O)c1cccs1)C(O)(C(F)(F)F)C(F)(F)F | -17.5% [at 2.29 µM] | 
CC(C)N(CCC(=O)c1ccc2ccccc2c1)Cc1ccccc1 |  | 3.98 µM (active)
CCOC(=O)c1sc(NC(=O)CSc2n[nH]c(-c3ccc(Cl)cc3Cl)n2)c(C#N)c1C |  | 14.1 µM (active)
CC(C(=O)Nc1cccnc1)N1C(=O)C2C3C=CC(C3)C2C1=O (stereo unspecified) | -24.9% | 
O=C(O)CCSCc1ccccc1 | -20.7% [at 11.4 µM] | 
CC(C)=CCc1c(C)nc2ccccc2c1C(=O)O | -22.6% | 
O=C(NCc1ccc2c(c1)OCO2)C1CC(c2cccc(Br)c2)=NO1 (stereo unspecified) |  | 2 µM (active)
Cc1cc(NCc2ccccn2)ccc1Br |  | 4.47 µM (active)
COc1ccccc1-c1cncnc1-n1ccnc1 |  | 12.6 µM (active)
COCC(C)NCc1cccc([N+](=O)[O-])c1 (stereo unspecified) | -12.9% | 
COc1ncc2ncc(=O)n(C[C@H]3CCCO3)c2n1 |  | 15.8 µM (active)
CS(=O)(=O)N1CCC[C@@]2(CCN(C(=O)Nc3cccc(F)c3)C2)C1 | -25.2% | 
NCCSCCC(=O)O | -2.89% [at 11.4 µM] | 
